Screens (PubChem BioAssay)
In the library only some 2.1% were active in any assay of this set; here they are far more common.
TDP-43 yeast inh – qHTS of TDP-43 Inhibitors; TDP-43 expressing yeast growth rescue, BacTiter-Glo, 24 h; Potency, µM (highest dose often 46.1 µM), actives largely listed as activators; hit rate 1.8% among 410,000; note: nearly all actives have a fitted effect of over 50% in size
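In this qHTS, compounds that restore growth of yeast expressing TDP-43 appear as activators. Cells (OD600=0.02, galactose medium, raffinose-pregrown) are incubated with compound 24 hr at 30 deg C and growth is quantified by BacTiter-Glo.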
Abeta yeast res – qHTS for compounds that reverse cellular toxicity of Amyloid beta (A-beta) peptide in yeast: Primary Screen | yeast expressing A-beta42, growth rescue, OD600, 48 h; response scale: 0% DMSO, 100% iron-clioquinol control | Potency, µM (series often up to 46.1 µM), most hits filed as activators | hit rate 0.063% among 410,000; note: nearly all actives have a fitted effect of over 55% in size
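Yeast growth medium received pinned compounds, then yeast cells expressing toxic A-beta were added; plates incubated at 30 C for 48 hr. Growth read as absorbance at 600 nm, normalized to DMSO and equimolar FeCl3 plus clioquinol controls.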
aSyn rescue – qHTS of alpha-syn Inhibitors; Yeast expressing alpha-synuclein, growth rescue, BacTiter-Glo, 24 h; Potency, µM (series often up to 46.1 µM), hits mostly activators; hit rate 0.14% among 370,000; AID 652106, 2013; note: nearly all actives have a fitted effect of over 65% in size
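Rescue of yeast growth: cells expressing toxic alpha-synuclein, induced in galactose at OD600 0.02, incubated with compound 24 h at 30 C. ATP luminescence quantified growth; inhibitors of toxicity appear as activators.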
FUS suppressor – qHTS for Suppressors of FUS Proteinopathy: Primary screen using FUS-linked yeast assay | S. cerevisiae FUS-expressing, growth rescue, OD600, 24 h | Potency, µM (doses to about 76.6 µM), actives largely listed as activators | hit rate 0.24% among 390,000 | AID 1347120, 2019; note: nearly all actives have a fitted effect of over 55% in size
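S. cerevisiae expressing FUS from galactose induction served as the toxicity model. Growth after 24hr at 30C, read as absorbance at 600 nm, indicates suppression of toxicity; compounds dosed at several concentrations.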
Hits are given with their value; 0 = inactive; ? = inconclusive; - = no result given; ! = not confirmed by another sample; [ ] = another dose, or the depositor's remark. Calls come from the whole dose curve; as a rule, active = well fitted curve in the direction sought with a large enough effect; inconclusive = small, poorly fitted or top-dose-only effect, or another doubt; inactive = no such curve, though single readings can be large; an effect the other way counts as inactive or inconclusive.

SMILES	TDP-43 yeast inh	Abeta yeast res	aSyn rescue	FUS suppressor
CCCC1CCC2(CCC(=O)N2CCSc2ccccc2)CC1 (configuration not stated)	-	-	-	0
CC(C)(C)OC(=O)COc1cc(OCC(=O)OC(C)(C)C)c2c(=O)cc(-c3ccccc3)oc2c1	0	0	0	31.6µM
CCCC(=O)N1c2ccccc2C(=C2SC(C(=O)OC)=C(C(=O)OC)S2)C(=S)C1(C)C	?	0	0	0
CCOC(=O)c1ccc(-c2ccc(C=O)o2)cc1	11.2µM	0	0	0
CC(=O)Oc1ccc(-c2nc3cc(Cl)ccc3c(=O)o2)cc1	4µM	0	0	0
O=C(Nc1cccc(F)c1)c1ccc(CSc2ccccc2)o1	0	0	0	0
O=C(O)c1ccc(C=C(c2nc3ccccc3s2)c2nc3ccccc3s2)cc1	0	0	0	0
O=C(NCCc1csc(-c2ccccc2)n1)c1c(F)cccc1F	20µM	0	0	0
Cn1ccc2c(-c3cncc4ccccc34)cc3c(c21)C1CCC3C1 (configuration not stated)	28.2µM	0	0	0
COc1ccc(C2=CC(=O)C[C@H](c3ccc4c(c3)OCO4)C2)cn1	0	0	0	0
Cc1cc(C)nc(NC(N)=NCCc2c[nH]c3ccccc23)n1	0[0.397 µM]	0	0	0
COc1cccc(-c2nc(CCl)cs2)c1OC	14µM	0	0	0
Cc1cc2nccc(-c3ccncc3)n2n1	0	0	0	0
CCC(C)[C@H](NC(=O)OC(C)(C)C)C(=O)N[C@@H](Cc1ccccc1)C(=O)OC (some centres not stated)	-	-	-	0
O=C(O)c1nc(-c2ccccc2)n(-c2ccc(Cl)cc2)n1	0	0[9.22 µM]	0	0
O=C(CN1CCN(c2nc(-c3ccccc3)cs2)CC1)NNC(=O)c1ccc(Br)cc1	0	0	0	0
Cc1nnc(SCc2ccc(Cl)c(Cl)c2)s1	13µM	0	0	-
O=S(=O)(c1c(Cl)sc(Cl)c1Br)N1CCCC1	11µM	0	0	0
S=C(NCC1(c2ccccc2)CCCC1)Nc1ccccc1	?	5µM	0	0
CCOc1ccc(-c2nc(CSCC(=O)N3CCN(c4ccc(F)cc4)CC3)c(C)o2)cc1	0	0	-	0
COc1ccc(N2CCN(C(=O)CSc3nc4ccccc4nc3Cc3ccc(Cl)cc3)CC2)cc1	0	0	-	32µM
Cc1ccc([C@@H]2CC=C(C(=O)O)[C@H](c3ccc(Br)cc3)N2S(=O)(=O)c2ccc(C)cc2)cc1	?	0	0	0
C[C@H]1[C@@H](OC(=O)Nc2ccc(C#N)cc2)CC[C@@]23CCCN2C(=O)CCC[C@@H]13	-	-	-	0
Cc1cc(SCC(=O)c2ccc(O)c(O)c2)nc2ccccc12	22.4µM	0	?	0
O=Cc1ccc(CS)cc1	-	-	0	-
SMILES	TDP-43 yeast inh	Abeta yeast res	aSyn rescue	FUS suppressor
Cc1ccc2c(c1)-c1c(cnn1CC(=O)N(Cc1ccco1)C1CCCCC1)CO2	35.5µM	0	0	0
O=C(Cc1ccccc1)Nc1nc2ccccc2s1	?	7.1µM	0	0
CC(Cc1cccs1)NC(=S)Nc1ccc(Cl)c(Cl)c1 (configuration not stated)	0[0.397 µM]	11µM	0	0
Fc1ccc(/C=N/n2c(C3CCCCC3)n[nH]c2=S)cc1	?	12.6µM	0	0
COc1ccc(C2=CC(=O)CC(c3ccc(OC)cc3)C2)cc1 (configuration not stated)	25µM	0	0	0
CCc1nn(CCCC(=O)NC2CCCCC2C)c(=O)c2cc3occc3n12 (configuration not stated)	22µM	0	0	0
CCOc1ccc(/C=N/NC(=S)NC2CC3CCC2C3)cc1 (configuration not stated)	0	?	0	0
Cc1ccc(Cl)cc1N1CCN(C(=O)c2ccc(CS(=O)(=O)c3ccc(Br)cc3)o2)CC1	0	0	-	22µM
O=C(CSc1ccc(F)cc1)NCCSc1ccccc1	13µM	0	0	0
Clc1ccccc1/C=C/c1nc(-c2cccnc2)no1	10µM	0	0	0
O=S(=O)(Nc1ccc2nc(-c3ccc(F)cc3)oc2c1)c1ccccc1	35.5µM	?	-	0
O=[N+]([O-])c1ccc2c(c1)-c1ccccc1C2=NO	?	0	0	-
COc1ccc(-n2nc(C(=O)NCC(=O)N3CCCCCC3)c3ccccc3c2=O)cc1	0	0	0	0
O=C(Cn1nc(Cl)nc1Cl)c1ccc(F)cc1	0	0	0	0
Cc1ccc(C)c(N2CCN(C(=O)C3CCN(C(=O)c4cc5sccc5n4C)CC3)CC2)c1	12.6µM	0	-	?
CC(C)(C)c1ccc(-c2nc3n(c(=O)c2C#N)CCS3)cc1	20µM	0	0	0
COc1cnn(-c2ccc(C)cc2)c(=O)c1Br	?	0	0	0
O=C(c1ccccc1)N1CCC(Oc2cccnc2)CC1	-	-	-	0
O=C(COC(=O)C1CCN(c2ccc(C(F)(F)F)cn2)CC1)NCc1cccc(Cl)c1	?	0	0	0
CCCCOc1ccc(C(=O)NC2CCCCN(CC)C2=O)cc1 (configuration not stated)	-	-	-	0
Cc1cc(N2CCN(c3cccc(C)c3C)CC2)n2cnnc2n1	22.4µM	0	-	0
O=C(CNC(=O)c1ccccc1Br)N/N=C/c1cc(Br)ccc1O	0	0	0	0
Cc1cccc(NC(=O)c2cc(-c3cc(C)ccc3O)n[nH]2)c1	0	0	0	0
COC(=O)c1ccccc1NC(=O)c1ccc(=O)n(Cc2cccc(C)c2)c1	32µM	0	0	0
CCC(=O)Nc1sc2c(c1C#N)CC(C)(CC)OC2 (configuration not stated)	11.2µM	0	-	0
CC(C)c1nnc(NC(=O)c2nc(SCc3ccc(F)cc3)ncc2Cl)s1	0	0	-	8.91µM
CCc1nn(CCCC(=O)NCc2ccc(OC(C)C)cc2)c(=O)c2cc3occc3n12	0	0	0	31.6µM!
C/C(=N\Nc1cc(C(F)(F)F)ccc1Cl)c1ccccc1O	0	0	0	-
COc1ccc(CC(=O)O/N=C(\N)c2ccc(C)cc2)cc1	7.94µM	0	0	0
C[C@H]1[C@@H](OC(=O)Nc2cc(Cl)ccc2Cl)CC[C@@]23CCCN2C(=O)CCC[C@@H]13	-	-	-	0
